Several values for one entry are separate records, joined by “and”; a condition that tells them apart may be missing. Identical values can stand only once. About 79,000 compounds went through this panel and 15% of them were active in at least one assay; those are over-represented in the sample as a whole. Some structures have more than one record in an assay (separate samples or runs), and their calls can disagree. Activity calls are given as the source filed them. No stated cut-off is given here; in the data, active means growth inhibition above about 70%; inactive means the rest.
Columns and labels:
[1] = NCI Yeast Anticancer Drug Screen. Data for the rad50 strain (AID 155);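 further: 0% = growth of vehicle-only cultures of the same strain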; conditions: S. cerevisiae rad50 strain growth inhibition; at 50.0 µM; stronger effect = higher value
How it was run: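 Yeast carrying a defined DNA repair defect were exposed to test compounds, and growth was compared with vehicle-treated controls to give percent inhibition.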

[2] = NCI Yeast Anticancer Drug Screen. Data for the mec2-1 strain (AID 157); conditions: S. cerevisiae mec2-1 strain, at 50.0 µM, stronger effect = higher value
How it was run: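 Each compound was tested on mec2-1 yeast, a strain altered in DNA damage repair or cell cycle control. Growth inhibition is reported relative to vehicle.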

[3] = NCI Yeast Anticancer Drug Screen. Data for the sgs1 mgt1 strain (AID 161);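 further: 0% = growth of cultures given vehicle only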; conditions: S. cerevisiae sgs1 mgt1 strain, at 50.0 µM, stronger effect = higher value
How it was run: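 Test agents were incubated with a DNA-repair-mutant yeast strain. Growth was then read and compared against vehicle-treated controls.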

[4] = NCI Yeast Anticancer Drug Screen. Data for the cln2 rad14 strain (AID 165);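 further: 0% = growth equal to vehicle treated cultures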; conditions: S. cerevisiae cln2 rad14 strain, at 50.0 µM, stronger effect = higher value
How it was run: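 Test compounds were added to cln2 rad14 yeast cultures; inhibition of growth was then determined by comparison with vehicle treatment.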

[5] = NCI Yeast Anticancer Drug Screen. Data for the bub3 strain (AID 167); conditions: S. cerevisiae bub3 mutant strain, at 50.0 µM, stronger effect = higher value
How it was run: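 Compounds were applied to a genetically altered yeast strain carrying a cell-cycle control defect. Growth inhibition was scored against vehicle-treated controls.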

[6] = NCI Yeast Anticancer Drug Screen. Data for the mlh1 rad18 strain (AID 175); conditions: S. cerevisiae mlh1 rad18 strain growth inhibition; at 50.0 µM; stronger effect = higher value
How it was run: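 Inhibition values reflect reduced growth of mutant yeast versus vehicle-treated controls following compound exposure; the mutations affect DNA damage repair.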

Measured: growth inhibition

CC(C)(N)CCC(=O)O
inactive: [1] 10.3% and -0.25% | [2] 20.9% and 3.7% | [3] 12.6% and -1.85% | [4] -3.05% and -7.2% | [5] -28.7% and 11.1% | [6] 6.8% and -3.15%

C/C(=N\O)c1ccccc1
inactive: [1] -11.2% and 18.9% | [2] -20.4% and -5.5% | [3] -3.5% and 13% | [4] 2.8% and -13.4% | [5] 8.3% and -2.6% | [6] -19.9% and 14.5%

COC12C=CC(CC1)C(C)(C)C2O (configuration not stated)
inactive: [1] 7.6% and 0.25% | [2] -0.75% and -7.75% | [3] -1.55% and -2.25% | [4] -11% and -14.2% | [5] 7.85% and 14.7% | [6] 4.25% and 1.9%

C=CCOC(=O)C(C)OC(=O)C(C)O (configuration not stated)
inactive: [1] 35.3% and 15.3% | [2] 11.8% and 10.6% | [3] 13.6% and -3.75% | [4] 11.6% and -4% | [5] 6.85% and -0.4% | [6] 9.85% and 1.9%

CCOC(=O)c1ccc(N=[N+]([O-])c2ccc(C(=O)OCC)cc2)cc1
inactive: [1] -10.8% and -4.1% | [2] -4.95% and -4.3% | [3] 2.8% and -7.65% | [4] -6% and -3.25% | [5] -40.5% and -19.9% | [6] -13.4% and 19.8%

O=C1NC(=O)C(CO)(c2ccccc2)N1 (configuration not stated)
inactive: [1] 14.2% and 7.65% | [2] 2% and -11.6% | [3] 6% and -1.85% | [4] -18.6% and 46.5% | [5] 0.95% and 10.4% | [6] 7.2% and 21.4%

Oc1ccc[n+](Cc2ccccc2)c1
inactive: [1] -7.85% and -26.4% | [2] -24.1% and -43.9% | [3] -47.3% and -12.4% | [4] 7.35% and 24.6% | [5] -49.5% and -22.8% | [6] -21.8% and -11.4%

Cc1ccc(S/C=C/C(=O)O)cc1
inactive: [1] -3% and 19.8% | [2] 18.5% and -0.1% | [3] 16.1% and 20.4% | [4] 7.7% and 19.2% | [5] -0.1% and -6.05% | [6] 20.6% and 5.45%

COC(=O)C1=COC(C)C2CN3CCc4c([nH]c5cc(OC)c(OC)cc45)C3CC12 (configuration not stated)
inactive: [1] 14.2% and 5.35% and -4.65% | [2] -5.4% and -5.6% and -9.7% | [3] 5.6% and 12.8% and -5.45% | [4] 6.1% and 14.9% and 10.6% | [5] 26.4% and 18.1% and -20.4% | [6] 25.6% and -54.1% and -63.4%

Cc1ccc(S(=O)(=O)NC(CCC(=O)O)C(=O)O)cc1 (configuration not stated)
inactive: [1] -11.2% and -4.6% | [2] -22.7% and 7.2% | [3] 0.15% and 0.2% | [4] -6.75% and -12.2% | [5] 21.1% and 6.9% | [6] -12.4% and 9.75%

COc1cc(NCCCNc2c3ccc(Cl)cc3nc3ccc(OC)cc23)c2ncccc2c1
inactive: [2] -13.9% and 24% | [4] -0.35% and 54.1% | [5] -18.2% and 50.2%
-4.6% (inactive) and 85.9% (active): [6]
-3.5% (inactive) and 79.2% (active): [1]
8.15% (inactive) and 70% (active): [3]

CCCCNC(=S)NCCCC
inactive: [1] -6.45% and -1.4% | [2] 9.9% and 8% | [3] -11% and 19.2% | [4] -32% and -17.5% | [5] 1.15% and -4.35% | [6] -2.4% and 17.3%

COc1cc2c(cc1OC)C(=O)C1COC(=O)C1C2 (configuration not stated)
inactive: [1] -17% and 0.6% | [2] -18.8% and -11.5% | [3] -8.7% and 14.8% | [4] -11.9% and 5.05% | [5] -6.2% and -4.85% | [6] 0.55% and 12.2%

CC(N)(CCO)C(=O)O (configuration not stated)
inactive: [1] 1.25% and -1.8% | [2] 11.9% and -3% | [3] -5.95% and -19.4% | [4] 1.4% and -18% | [5] -5.5% and 8.75% | [6] 3.95% and 7.2%

OCC1CCCCO1 (configuration not stated)
inactive: [1] 0.3% and 1.8% | [2] -13.7% and -6.7% | [3] 2.4% and -24.7% | [4] -1.65% and -37.9% | [5] 7.65% and -10.8% | [6] 3% and -8.4%

O=C1C(Br)CCCCCCCCCC1Br (configuration not stated)
inactive: [1] -26.2% and 45% | [2] -6.4% and 11.2% | [3] 4.05% and 50% | [4] -3.1% and 22.9% | [5] -12.3% and 24.4% | [6] 0.9% and 36.4%

O=C(CC(=O)c1cccnc1)NC(=O)c1ccccc1
inactive: [1] -1.05% and -34.5% | [2] -2.5% and -22.1% | [3] -1.35% and -4.05% | [4] 7.85% and 12.1% | [5] 3.9% and 7.6% | [6] -6% and -1.95%

Nc1ccc(S(=O)(=O)Nc2cnc3ccccc3n2)cc1
inactive: [1] -11.1% and -2.05% | [2] -1.95% and -1.25% | [3] 2.25% and -5.9% | [4] -20.2% and -30.1% | [5] -11.2% and -10.6% | [6] -4.45% and -6.45%

CC(=O)OC1CCC2(C)C(CCC3(C)C2CCC2C4=CC(C)(C)CCC4(C)CCC23C)C1(C)C (configuration not stated)
inactive: [1] 14.1% and -0.45% | [2] 10% and -9.7% | [3] -10.7% and -1.75% | [4] 13.4% and -3.6% | [5] 10.6% and -4.15% | [6] 20.1% and 7.15%

C=CCC(N)C(=O)O (configuration not stated)
inactive: [1] -11.9% and -1% | [2] -20.6% and -4.45% | [3] 4.95% and -1.85% | [4] 13.5% and 2.3% | [5] -10.6% and 8.3% | [6] -1.7% and -3%

O=C(O)c1cccnc1
inactive: [1] 18.2% and 13.2% | [2] 5.35% and -7.8% | [3] -4.15% and -10% | [4] 2.65% and -2.6% | [5] 5.65% and -0.1% | [6] 18.5% and 16.7%

O=C(/C(=N/N(C(=O)c1ccccc1)c1ccccc1)c1ccccc1)c1ccccc1
inactive: [1] 29.4% and 22.2% | [2] 5.2% and -1.9% | [3] 19% and 16.8% | [4] -12.4% and 16.6% | [5] -3.85% and -6.05% | [6] 8.65% and 26.4%
